# Screening results: PubChem BioAssay, National Center for Advancing Translational Sciences (NCATS)
# PMP22 txn: modulates PMP22 transcription in S16 Schwann cells; Potency, µM (top dose mostly 57.5 µM), without a hit: at the top dose activity change, negative = inhibition, usual class: inhibitors; hit rate 2% among 43,000; S16 Pmp22-F2sN Schwann cells, FLuc/NLuc coincidence luminescence, 24 h; AID 1508649; active = clear falling dose curves in both reporters; inconclusive = both reporters move, but less clearly or upward; inactive = either reporter flat; the % is the NLuc reporter signal; note: potency is the fitted concentration of half-maximal effect; % is set by controls: 0 for no effect and ±100 for the full control effect
#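 Luminescent read-out of sequential FLuc and NLuc signals from a reporter embedded in the Pmp22 3' UTR of S16 Schwann cells, taken after 24 h compound exposure at 37C; compounds reducing both signals score as inhibitors of expression.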
# S16 F2sN tox: toxic to S16 Pmp22-F2sN Schwann cells. hit rate 0.48% among 43,000. Potency, µM (highest dose often 57.5 µM), for the others: top-dose activity change, negative = cytotoxicity, most hits filed as cytotoxic. S16 Pmp22-F2sN Schwann cells (luciferase reporters placed in the Pmp22 gene) viability, CellTiter-Glo, 24 h. AID 1508642; note: potency is the fitted concentration of half-maximal effect; % is set by controls: 0 for no effect and ±100 for the full control effect; nearly all actives have a fitted effect of over 65% in size
#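 Rat S16 Schwann reporter line, 24 h treatment with library compounds delivered at 23 nL per well. Cell viability by CellTiter-Glo luminescence.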
# p53null 32C tox: kills p53 null cells at the permissive temperature; hit rate 0.62% among 55,000; AID 903; Potency, µM (doses to about 46.1 µM), for the others: at the top dose activity change, negative = cytotoxicity, usual class: cytotoxic; H1299-neo p53 null cells, ATP luminescence, 24 h, 32C;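 note: potency is the fitted concentration of half-maximal effect; 0% = DMSO only and -100% = full killing by 100 µM tamoxifen; nearly all actives have a fitted effect of over 55% in size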
#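 H1299-neo (p53-null) cells, 600/well, were pre-incubated overnight at 37C, then exposed to compounds at up to 46 uM for 24 hr at 32C. Viability was measured as ATP content by luminescence, and AC50 values came from Hill fits.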
# p53null 39C kill: kills p53 null cells at the nonpermissive temperature; H1299 p53-null (neo) cells, 39C, ATPlite viability, 24 h; Potency, µM (highest dose often 46.1 µM), for inactives: at the highest dose activity, negative = cell killing, hits mostly cytotoxic; hit rate 0.97% among 55,000; AID 904;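 note: potency is the fitted concentration of half-maximal effect; 0% = DMSO only and -100% = full killing by 100 µM tamoxifen; nearly all actives have a fitted effect of over 50% in size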
#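 Temperature-shift cytotoxicity format: compound titrations on p53-null or A138V-expressing H1299 cells held 24 hr at 39C, cell ATP then measured, AC50 from Hill model.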
# pS6 MEF inh: inhibitors of mTORC1 signaling in Tsc2-/- p53-/- MEF cells. Tsc2-/- p53-/- MEF, phospho-rpS6 immunofluorescence/PI, 24 h. Potency, µM (highest dose often 38.3 µM), inactives show at the highest dose activity change, negative = inhibition, hits mostly inhibitors. hit rate 0.78% among 44,000;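 note: potency is the fitted concentration of half-maximal effect; plate controls were DMSO for no effect and rapamycin for full effect; nearly all actives have a fitted effect of over 50% in size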
#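 Cell-based qHTS: Tsc2-/- p53-/- MEF, 24 h cpd, 37 °C; fix/perm, anti-phospho-S6 Alexa-488 + PI; Acumen 488 nm scan; pS6/PI ratio, % positive cells; rapamycin 7.5 nM = inhibition ref; PI count = viability.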
# SKOV3 invasion: inhibitors of ovarian cancer cell adhesion and invasion in omental model; SKOV3ip1-GFP adhesion/invasion on 3D omental model, fluorescence; AID 1963576; hit rate 0.1% among 46,000; Potency, µM (highest dose often 45.8 µM), for the others: top-dose activity change, negative = inhibition, actives largely listed as inhibitors;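 note: potency is the fitted concentration of half-maximal effect; plate controls were DMSO wells for no effect and tomatine positive control wells for full effect; nearly all actives have a fitted effect of over 65% in size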
#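 Adhesion/invasion was scored as fixed GFP-labeled SKOV3ip1 cell counts (488/509 nm), normalized to DMSO and tomatine controls. Cancer cells in serum-free medium, with four compound doses (0.36-46 umol/L), sat 2 hr at RT then 16 hr at 37 C on a 48 hr fibroblast/mesothelial/ECM culture.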
# NLuc sat counter: NanoLuc enzyme inhibition artifact for PMP22 screen | shares compounds with PMP22 txn | Secreted NLuc enzyme (filtered S16 cell medium), Nano-Glo luminescence | Potency, µM (highest dose often 57.5 µM), for the others: at the highest dose activity change, negative = inhibition, most hits filed as inhibitors | hit rate 4% among 690; note: potency is the fitted concentration of half-maximal effect; % is set by controls: 0 for no effect and ±100 for the full control effect
# NLuc Km ctr: inhibits NanoLuc under Km conditions, PMP22 counter-screen; shares compounds with PMP22 txn; secreted NLuc enzyme, coelenterazine luminescence, Km conditions; Potency, µM (top dose mostly 57.5 µM), for the others: top-dose activity change, negative = inhibition, usual class: inhibitors; hit rate 5% among 690; note: potency is the fitted concentration of half-maximal effect; % is set by controls: 0 for no effect and ±100 for the full control effect
# FLuc ctr PMP22: inhibits firefly luciferase, PMP22 counter-screen; shares compounds with PMP22 txn; 690 tested, under 10 active; purified P. pyralis FLuc, luminescence, 10 min; Potency, µM (titrated, usually from 57.5 µM), without a hit: top-dose activity, negative = inhibition, hits mostly inhibitors; AID 1508640; note: % of control where 0% means no effect
# Target sequence (P08659 whole entry, looked up): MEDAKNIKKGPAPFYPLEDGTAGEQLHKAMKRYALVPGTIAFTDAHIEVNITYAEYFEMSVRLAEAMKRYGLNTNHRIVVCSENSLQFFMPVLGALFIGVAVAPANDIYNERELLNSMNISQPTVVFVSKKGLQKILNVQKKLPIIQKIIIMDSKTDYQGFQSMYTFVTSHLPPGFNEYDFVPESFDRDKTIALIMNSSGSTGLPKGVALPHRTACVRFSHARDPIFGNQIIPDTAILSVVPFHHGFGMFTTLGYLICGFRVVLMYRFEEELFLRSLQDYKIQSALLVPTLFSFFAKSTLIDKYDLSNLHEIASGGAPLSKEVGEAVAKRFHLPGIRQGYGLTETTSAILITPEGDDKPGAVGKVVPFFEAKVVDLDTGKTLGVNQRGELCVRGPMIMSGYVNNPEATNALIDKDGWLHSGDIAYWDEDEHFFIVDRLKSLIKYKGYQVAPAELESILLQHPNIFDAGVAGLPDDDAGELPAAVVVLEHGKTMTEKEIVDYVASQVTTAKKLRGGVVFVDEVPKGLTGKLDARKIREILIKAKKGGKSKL
# S16 F2sN tox cnf: S16 Schwann cell cytotoxicity, confirmatory; shares compounds with PMP22 txn; S16 Schwann cells viability, CellTiter-Glo ATP luminescence, 24 h; Potency, µM (top dose mostly 57.5 µM), inactives show at the highest dose activity change, negative = viability loss, hits mostly cytotoxic; hit rate 7% among 690; AID 1508641; note: potency is the fitted concentration of half-maximal effect; % is set by controls: 0 for no effect and ±100 for the full control effect
# PMP22 txn cnf: PMP22 transcription modulation, confirmatory | shares compounds with PMP22 txn | S16 Schwann cells Pmp22-F2sN, dual luciferase, 24 h | Potency, µM (series often up to 57.5 µM), without a hit: at the highest dose activity change, negative = inhibition, actives largely listed as inhibitors | hit rate 22% among 690 | AID 1508646; active = clear falling dose curves in both reporters; inconclusive = both reporters move, but less clearly or upward; inactive = either reporter flat; the % is the FLuc reporter signal; note: potency is the fitted concentration of half-maximal effect
# PMP22 HiBiT cnf: confirmation of modulators of rat PMP22 protein expression; shares compounds with PMP22 txn; S16 Schwann cells Pmp22-HiBiT, luminescence, 48 h; Potency, µM (highest dose often 27.9 µM), inactives show top-dose activity change, negative = inhibition, most hits filed as inhibitors; 95 tested, under 10 active
# Target sequence (P25094 whole entry, looked up): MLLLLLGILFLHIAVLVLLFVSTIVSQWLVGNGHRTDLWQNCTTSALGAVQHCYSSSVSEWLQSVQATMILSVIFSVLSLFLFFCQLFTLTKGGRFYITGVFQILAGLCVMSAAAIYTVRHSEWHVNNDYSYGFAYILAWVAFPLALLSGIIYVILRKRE
# Numbers without * were called inactive; i = inactive; u = inconclusive; x = not tested or not shown; [ ] = dose if it differs, or a comment. The list is not random: actives were taken first. Their share in the collection is about 3.1%. Unless noted, calls come from the whole dose curve; as a rule, active = well fitted curve in the direction sought with a large enough effect; inconclusive = small, poorly fitted or top-dose-only effect, or another doubt; inactive = no such curve, though single readings can be large; an effect the other way counts as inactive or inconclusive.
SMILES,PMP22 txn,S16 F2sN tox,p53null 32C tox,p53null 39C kill,pS6 MEF inh,SKOV3 invasion,NLuc sat counter,NLuc Km ctr,FLuc ctr PMP22,S16 F2sN tox cnf,PMP22 txn cnf,others
O=S(=O)(NCCc1csc2nc(-c3ccc(Cl)cc3)nn12)c1ccc(Oc2ccccc2)cc1,13µM*,-5%,-7%,10%,1%,i,1%,5%,-1%,-3%,u,
COc1cc(OC)c(OC)cc1/C=C/c1nc2cc3ccccc3cc2c(=O)n1-c1ccc(F)cc1F,9.5µM*,u,-1%,-21%,11%,i,3.1µM*,2.2µM*,u,-8%,13%,
Cc1ccc(Cl)cc1NC(=O)c1oc2ccc(S(=O)(=O)N3CCC4(CC3)OCCO4)cc2c1C,7.5µM*,3%,3%,-4%,8%,i,-11%,2%,1%,u,u,
CCNc1nc(NC(C)(C)C)nc(Oc2ccc(=O)n(-c3ccccc3)n2)n1,u,-1%,0%,-6%,-9%,5%,-9%,-3%,-7%,-13%,-33%,
CCOc1ccc(-n2ccnc2SCC(=O)Nc2nc3ccc(C)cc3s2)cc1,8.9µM*,3%,8%,12%,-16%,4%,-2%,u,-6%,-1%,-21%,
COc1ccccc1-c1cc(C(F)(F)F)nc(S(=O)(=O)CCCC(=O)Nc2ccccc2F)n1,8.9µM*,u,u,u,16µM*,u,u,u,-1%,u,6.9µM*,PMP22 HiBiT cnf=36%
Cc1cc(C)c(S(=O)(=O)NCC(c2ccco2)S(=O)(=O)c2ccccc2)c(C)c1 (stereo unspecified),-26%,-10%,15%,29%,-5%,-14%,x,x,x,x,x,
CC(C)C[C@H](NC(=O)[C@@H](NC(=O)c1cccc(-c2ccccc2)n1)[C@@H](C)O)B(O)O,x,x,x,x,x,-19%,x,x,x,x,x,
CCSc1nnc2c(n1)OC(c1ccc(C)cc1)N(C(C)=O)c1ccccc1-2 (stereo unspecified),u,-25%,43%,0%,-2%,i,u,-17%,5%,-4%,-7%,
COc1ccc(-c2cc3nccn3c(Nc3ncccc3C(N)=O)n2)cc1OC,x,x,x,x,x,42%,x,x,x,x,x,
COC(=O)C1=CO[C@@H](O)[C@@H]2C(CO)=CC[C@@H]12,x,x,x,x,x,-6%,x,x,x,x,x,
O=C(NCCSc1c[nH]c2ccccc12)c1ccccc1Cl,u,u,1%,-2%,1%,-2%,u,u,-12%,1%,-25%,
CCN(CC)c1ccc(NC(=O)CCCN2C(=O)C(c3ccccc3)Oc3cccnc32)c(C)c1 (stereo unspecified),15µM*,8%,-4%,8%,-14%,8%,-10%,u,-9%,-17%,u,
Cc1cccc(NC(=O)Cn2c(=O)c3cccn3c3ccccc32)c1C,u,-2%,-12%,86%,u,0%,-2%,3%,2%,15%,-26%,
Cc1onc(-c2ccccc2)c1C(=O)N[C@@H]1C(=O)N2[C@@H](C(=O)O)C(C)(C)S[C@@H]12,x,x,x,x,x,-17%,x,x,x,x,x,
COc1cc(OC)cc(C(=O)Nc2cc(-c3nc4ccccc4[nH]3)ccc2C)c1,-44%,-27%,7%,-18%,0%,i,x,x,x,x,x,
CCOC(=O)c1ccc(NC(=O)CSc2c3c(nc4cc(Cl)ccc24)CCCC3)cc1,u,10%,0%,-11%,2%,27%,x,x,x,x,x,
CC1(C)Cc2c(-c3ccccc3)c(-c3ccc(Cl)cc3)c(CC(=O)O)n2C1,x,x,x,x,x,-1%,x,x,x,x,x,
O=C(O)c1ccc(O)c2ncc(N3CCOCC3)cc12,x,x,x,x,x,4%,x,x,x,x,x,
CC1=C(C(=O)Nc2ccc(Cl)cc2)C(c2ccccc2)n2ncc(C(=O)Nc3ccccc3)c2N1 (stereo unspecified),u,u,18%,25%,u,u,x,x,x,x,x,
Oc1ccc(NCc2ccccc2OCc2ccccc2F)cc1,20µM*,28µM*,-2%,-26%,-26%,u,u,u,u,-7%,-7%,
CCNC(=O)c1cc2c(-c3cc(OCCN4CCCC4)c(Cl)cc3Cl)nc(N)nc2s1,x,x,x,x,x,19%,x,x,x,x,x,
COc1cccc(-c2cc(C(=O)Nc3cc(OC)c(OC)c(OC)c3)on2)c1,3.9µM*,u,2%,-8%,-1%,u,u,11µM*,-13%,-6%,18µM*,
O=C(Cn1c(-c2cccs2)cc2cc(F)ccc21)NCCCN1CCN(c2ccccc2F)CC1,u,u,-7%,-16%,u,-19%,x,x,x,x,x,PMP22 HiBiT cnf=u
O=C(CSc1nc2c([nH]c3ccccc32)c(=O)n1-c1ccc(Cl)cc1)NC1CCCCC1,13µM*,u,-25%,22%,-1%,7%,-4%,12%,-4%,u,17µM*,
